Laboratory results as given in PubChem BioAssay.

Biological target: Pro-neuregulin-1, membrane-bound isoform (Homo sapiens) (UniProt Q02297)
Assay: NRG1 binders on small-molecule microarrays, primary screen, psychiatric disease protein project, biochemical, small-molecule microarray, fluorescence 635/667 (AID 1075);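 also: score combines 667 nm spot fluorescence with signal to noise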
Details: NRG1 binding, 635 nm fluorescence, higher = more signal

Sequence of Pro-neuregulin-1, membrane-bound isoform (Homo sapiens) (Q02297 whole entry, looked up, canonical isoform): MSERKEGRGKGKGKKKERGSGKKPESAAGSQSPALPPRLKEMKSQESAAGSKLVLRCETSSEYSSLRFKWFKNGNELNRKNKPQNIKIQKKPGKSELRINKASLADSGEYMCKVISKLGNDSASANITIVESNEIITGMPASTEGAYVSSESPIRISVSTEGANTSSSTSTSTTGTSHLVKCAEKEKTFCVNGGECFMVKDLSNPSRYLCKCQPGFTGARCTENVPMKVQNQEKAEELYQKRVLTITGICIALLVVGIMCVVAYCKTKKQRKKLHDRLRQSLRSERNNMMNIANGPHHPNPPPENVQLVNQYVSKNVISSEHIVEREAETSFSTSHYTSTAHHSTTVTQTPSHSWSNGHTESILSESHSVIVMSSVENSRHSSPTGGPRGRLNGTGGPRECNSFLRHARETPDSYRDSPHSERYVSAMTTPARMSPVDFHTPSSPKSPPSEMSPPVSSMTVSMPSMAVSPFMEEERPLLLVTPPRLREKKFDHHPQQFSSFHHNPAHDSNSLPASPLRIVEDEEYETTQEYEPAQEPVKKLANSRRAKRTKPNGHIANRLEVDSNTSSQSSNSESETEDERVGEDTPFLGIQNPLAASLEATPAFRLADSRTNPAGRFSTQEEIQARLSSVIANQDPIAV

Q: C=C(COC)/C(=C/C[C@@H](OC(C)=O)c1cccc(OCCO)c1)c1cc(C(=O)OC)ccc1OC was tested. Which composite z-score did it give?
A: Its composite z-score is -0.582.

Q: With O=C/C=C/c1ccccc1Cl as the compound, how does the composite z-score read?
A: The composite z-score was 1.05.

Q: Cc1ccc(S(=O)(=O)c2cc3oc2CC[C@@H](CO)NC(=O)N(C)Cc2cn(nn2)C[C@H](Cc2ccccc2)NC3=O)cc1 was tested. Which composite z-score did it give?
A: The composite z-score was 0.226.

Q: With O=C1O[C@H](c2ccccc2)[C@H](c2ccccc2)N2[C@H]1[C@@H](C(=O)Nc1nc3ccccc3s1)[C@]1(C(=O)Nc3ccc(C#CC4=CCCCC4)cc31)[C@H]2c1ccccc1OCCO as the compound, how does the composite z-score read?
A: Its composite z-score is 1.59.

Q: C=CCC1=C[C@H]2[C@H]([C@@H]3C=C[C@]2(CC=C)C(=O)[C@]32CO2)[C@@]2(CO2)C1=O was tested. Which composite z-score did it give?
A: Its composite z-score is -0.35.

Q: With CC(C)N1CC=CC23O[C@@H]4/C=C\CCCOC(=O)C4[C@H]2C(=O)N(CCO)[C@@H]3C1=O (stereo not given in full) as the compound, how does the composite z-score read?
A: Its composite z-score is 2.16.

Q: How did the composite z-score turn out when C=CCC(OC(C)=O)[C@@H]1[C@@H](N(Cc2cc3ccccc3o2)C(=O)Cc2ccc(F)cc2)c2cc(OCCCO)ccc2N1C(=O)c1ccc(-c2ccccc2)cc1 (stereo not given in full) was run?
A: The composite z-score was -0.399.

Q: C=CCc1cccc([C@H]2N[C@H](C(=O)O)CC[C@@H]2C)c1 was tested. Which composite z-score did it give?
A: The composite z-score was -0.0316.

Q: For CCOC(=O)C[C@H]1[C@H](OC(=O)Cc2ccc3c(c2)OCO3)[C@@H](NC(=O)c2ccc3ccccc3c2)c2cc(OCCCO)ccc2N1C(=O)Cc1ccc(OC)cc1, which composite z-score is on record?
A: Its composite z-score is 0.759.

Tested on: Neuregulin-1 EGF-like domain
Assay: binders of neuregulin-1 EGF-like domain, primary screen, biochemical, small-molecule microarray, 635 nm fluorescence (AID 1081);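 also: binding of the protein to compounds printed on small-molecule microarray slides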
Details: small-molecule microarray binding, higher = more signal

Q: Which composite z-score does the source give for Cc1ccc(S(=O)(=O)N2[C@@H](c3ccccc3)C(C(=O)O)=CC[C@H]2c2ccccc2)cc1 here?
A: The composite z-score was 1.38.

Q: With CC[C@H]1C2=C3C(CC[C@H]4C(OC)OC[C@](C)([C@@H]34)N(C(=O)OC(C)(C)C)C2)C(CO)C1CO (stereo not given in full) as the compound, how does the composite z-score read?
A: The composite z-score was 1.13.

Q: Which composite z-score does the source give for C=CCN1C(=O)[C@@]2(O[C@@H](CCn3cc([C@H](O)c4ccccc4)nn3)[C@H]([Si](C)(C)c3ccc(OC)cc3)[C@H]2C)c2cc(N3CCOC3=O)ccc21 here?
A: Its composite z-score is 1.1.

Q: How did the composite z-score turn out when CO[C@@H]1COC(=O)CC=C[C@@H](C)[C@H](OC)COC(=O)CC=C[C@H]1C was run?
A: The composite z-score was -0.366.

Q: With CCCC[C@H]1OB(O)C[C@H]2C1=C(COC)C[C@H]1C(=O)N(Cc3ccccc3)C(=O)[C@H]12 as the compound, how does the composite z-score read?
A: Its composite z-score is -0.334.

Q: Which composite z-score does the source give for C=CC[C@@]1(C(=O)N2CCOCC2)N=C(c2ccc(OCCCO)cc2)O[C@@H]1c1ccccc1 here?
A: Its composite z-score is 1.08.

Q: How did the composite z-score turn out when COc1ccc([Si](C)(C)[C@@H]2[C@@H](CCO)O[C@]3(C(=O)N(Cc4ccc(NC(=O)[C@H](C)O)cc4)c4ccccc43)[C@H]2C)cc1 was run?
A: Its composite z-score is 1.19.

Q: COc1ccc([Si](C)(C)[C@H]2[C@H](CC(=O)N(CCO)Cc3ccccc3)O[C@@]3(C(=O)N(C)c4ccccc43)[C@@H]2C)cc1 was tested. Which composite z-score did it give?
A: Its composite z-score is 0.938.

Q: Which composite z-score does the source give for NC(=O)[C@H]1[C@@H]2C(=O)O[C@@H](c3ccccc3)[C@@H](c3ccccc3)N2[C@@H](c2ccc(O)cc2)[C@]12C(=O)Nc1ccc(C#CCCO)cc12 here?
A: Its composite z-score is 1.12.

Q: With CO[C@H]1O[C@H](CO)[C@@H](OC(=O)Nc2ccc3c(c2)OCO3)[C@H](OC(=O)Nc2ccccc2)[C@@H]1OC(=O)Nc1ccccc1 as the compound, how does the composite z-score read?
A: Its composite z-score is 1.29.

Q: Which composite z-score does the source give for CC(C)(C)OC(=O)CC[C@@]1(C(=O)NCc2ccccc2)N=C(c2ccc(OCCCO)cc2)O[C@@H]1c1ccccc1 here?
A: Its composite z-score is 1.27.

Q: C[C@@H]1CC[C@H]2C(=O)N3CCC[C@H]3C(=O)N2[C@H]1c1ccc(Br)cc1 was tested. Which composite z-score did it give?
A: The composite z-score was 0.0421.

Q: For C=CCNC(=O)[C@H]1[C@@H]2C(=O)O[C@@H](c3ccccc3)[C@@H](c3ccccc3)N2[C@@H](c2ccc(O)cc2)[C@]12C(=O)Nc1ccc(C#CCNC(N)=O)cc12, which composite z-score is on record?
A: Its composite z-score is 0.858.

Q: How did the composite z-score turn out when O=C(NCc1ccccc1)[C@@]1(Cc2ccccc2)COC(c2ccc(OCCCO)cc2)=N1 was run?
A: The composite z-score was 1.19.

Q: How did the composite z-score turn out when COc1ccc(C(=O)Nc2ccc(CN3C(=O)[C@]4(O[C@H](CCn5cc(CCO)nn5)[C@@H]([Si](C)(C)c5ccc(OC)cc5)[C@@H]4C)c4ccccc43)cc2)cc1 was run?
A: The composite z-score was 1.09.

Q: How did the composite z-score turn out when O=C1C2C=CC(C(O)c3ccccc3)N(n3cnnc3)C2C(=O)N1Cc1ccccc1 (stereo not given) was run?
A: Its composite z-score is 0.544.

Q: With O=C1c2ccccc2[C@](Cc2ccccc2I)(C(=O)NCC(F)(F)F)[C@H](c2ccc(CO)cc2)N1Cc1ccccc1C(F)(F)F as the compound, how does the composite z-score read?
A: The composite z-score was 1.2.

Q: How did the composite z-score turn out when COCCCNC(=O)[C@@]1(Sc2ccc(C)cc2)CC(=O)N(Cc2cc(C(F)(F)F)cc(C(F)(F)F)c2)[C@@H]1c1ccc(CO)cc1I was run?
A: Its composite z-score is 1.35.

Q: For CC1CC/C=C\[C@H]2OC34C=CCN(Cn5nnc6ccccc65)C(=O)[C@H]3N(C(C)CO)C(=O)[C@@H]4C2C(=O)O1 (stereo not given in full), which composite z-score is on record?
A: Its composite z-score is 0.3.

Q: COCCOC(=O)N1C(=O)[C@@]2(c3cc(C#CCNC(N)=O)ccc31)[C@H](C(=O)N1CCCCCCC1)[C@H]1C(=O)O[C@H](c3ccccc3)[C@H](c3ccccc3)N1[C@@H]2c1ccccc1OCCO was tested. Which composite z-score did it give?
A: Its composite z-score is 1.05.

Q: CO[C@H]1COC(=O)CC=C[C@H](C)[C@@H](OC)COC(=O)CC=C[C@@H]1C was tested. Which composite z-score did it give?
A: Its composite z-score is 0.692.

Q: For C=CCNC(=O)[C@H]1[C@@H]2C(=O)O[C@@H](c3ccccc3)[C@@H](c3ccccc3)N2[C@@H](c2ccccc2OCCO)[C@]12C(=O)N(C(=O)OCCOC)c1ccc(C#CCC(C(=O)OC)C(=O)OC)cc12, which composite z-score is on record?
A: Its composite z-score is 1.22.

Q: Which composite z-score does the source give for CCc1cccc(NC(=O)O[C@H]2[C@H](OC(=O)Nc3ccccc3)[C@@H](OC(=O)Nc3ccccc3)[C@@H](OC)O[C@@H]2CO)c1 here?
A: The composite z-score was 1.39.

Q: O=C1O[C@@H](c2ccccc2)[C@@H](c2ccccc2)N2[C@@H](c3ccccc3OCCO)[C@]3(C(=O)Nc4ccc(C#CC5=CCCCC5)cc43)[C@@H](C(=O)O)[C@H]12 was tested. Which composite z-score did it give?
A: Its composite z-score is 1.1.

Q: O=C1C[C@@](C(=O)NCCN2CCOCC2)(c2ccc([N+](=O)[O-])cc2)[C@@H](c2ccc(CO)cc2)N1C1CCCCC1 was tested. Which composite z-score did it give?
A: The composite z-score was 1.25.

Q: For C[C@H]1NC(=O)[C@@H](C)NC(=O)[C@@]23C(=O)N[C@@H](Cc4ccccc4)C2[C@H](C)[C@@]2(C)O[C@H]2C3/C=C/C/C=C\CNC1=O (stereo not given in full), which composite z-score is on record?
A: The composite z-score was 0.812.

Q: With CCC#CCN(Cc1ccccc1Br)[C@H](/C=C/c1ccccc1)[C@@H](O)Cc1ccccc1 as the compound, how does the composite z-score read?
A: Its composite z-score is -0.11.

Q: How did the composite z-score turn out when C=C(COC)/C(=C/C[C@@H](OC(C)=O)c1cccc(OCCO)c1)c1cc(C(=O)OC)ccc1OC was run?
A: Its composite z-score is 0.597.

Q: Which composite z-score does the source give for O=C/C=C/c1ccccc1Cl here?
A: The composite z-score was -0.118.

Q: With Cc1ccc(S(=O)(=O)c2cc3oc2CC[C@@H](CO)NC(=O)N(C)Cc2cn(nn2)C[C@H](Cc2ccccc2)NC3=O)cc1 as the compound, how does the composite z-score read?
A: The composite z-score was 0.807.

Q: With O=C1O[C@H](c2ccccc2)[C@H](c2ccccc2)N2[C@H]1[C@@H](C(=O)Nc1nc3ccccc3s1)[C@]1(C(=O)Nc3ccc(C#CC4=CCCCC4)cc31)[C@H]2c1ccccc1OCCO as the compound, how does the composite z-score read?
A: The composite z-score was 1.06.

Q: For C=CCC1=C[C@H]2[C@H]([C@@H]3C=C[C@]2(CC=C)C(=O)[C@]32CO2)[C@@]2(CO2)C1=O, which composite z-score is on record?
A: Its composite z-score is 0.319.

Q: CC(C)N1CC=CC23O[C@@H]4/C=C\CCCOC(=O)C4[C@H]2C(=O)N(CCO)[C@@H]3C1=O (stereo not given in full) was tested. Which composite z-score did it give?
A: The composite z-score was 1.12.

Q: For C=CCC(OC(C)=O)[C@@H]1[C@@H](N(Cc2cc3ccccc3o2)C(=O)Cc2ccc(F)cc2)c2cc(OCCCO)ccc2N1C(=O)c1ccc(-c2ccccc2)cc1 (stereo not given in full), which composite z-score is on record?
A: Its composite z-score is -1.03.

Q: How did the composite z-score turn out when C=CCc1cccc([C@H]2N[C@H](C(=O)O)CC[C@@H]2C)c1 was run?
A: The composite z-score was 0.519.

Q: With CCOC(=O)C[C@H]1[C@H](OC(=O)Cc2ccc3c(c2)OCO3)[C@@H](NC(=O)c2ccc3ccccc3c2)c2cc(OCCCO)ccc2N1C(=O)Cc1ccc(OC)cc1 as the compound, how does the composite z-score read?
A: The composite z-score was 0.358.
